Results taken from PubChem BioAssay AID504332 (National Center for Advancing Translational Sciences (NCATS), 2011).
“And” between values parts separate entries of the source, which are not always exact repeats. Equal entries are not always repeated. Out of some 350,000 compounds screened, about 31,000 (8.9%) were called active. Where a call stands in place of a potency, no number is given. Not shown: some 15% with an inconclusive outcome. Many of the other results were omitted from the sample, so actives are more common in it than they were. Where a structure was tested more than once in an assay, its records may differ in their call. Values without a mark were called inactive. Calls come from the whole dose curve; as a rule, active = well fitted inhibition curve with a large enough effect; inconclusive = small, poorly fitted or top-dose-only effect; inactive = no such curve, though single readings can be large or run the other way.

The molecules below were run against Histone-lysine N-methyltransferase EHMT2 (Homo sapiens) (UniProt Q96KQ7) (assay: qHTS Assay for Inhibitors of Histone Lysine Methyltransferase G9a). Settings: G9a H3K9 monomethylation, AlphaScreen, 2 h; series mostly up to 59 µM.
Summary of the method: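 Step 1: enzyme (final 20 nM) with compound, 15 min RT. Step 2: substrate peptide 500 nM and SAM 20 uM, 2 h RT. Step 3: anti-H3K9me1 antibody and AlphaScreen beads, 10 min, then plate read.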
Note: nearly all actives have a fitted effect of over 75% in size.
Potency is the fitted concentration of half-maximal effect.

Sequence of Histone-lysine N-methyltransferase EHMT2 (Homo sapiens) (Q96KQ7 913-1193 limits assumed): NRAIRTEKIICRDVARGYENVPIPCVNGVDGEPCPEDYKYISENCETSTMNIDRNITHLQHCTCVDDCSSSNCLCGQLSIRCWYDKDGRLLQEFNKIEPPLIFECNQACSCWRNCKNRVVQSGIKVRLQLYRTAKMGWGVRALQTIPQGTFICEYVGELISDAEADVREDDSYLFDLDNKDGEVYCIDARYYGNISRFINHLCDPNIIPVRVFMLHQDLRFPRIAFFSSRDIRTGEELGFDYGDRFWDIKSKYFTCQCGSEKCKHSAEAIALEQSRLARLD

SMILES	Potency	activity, negative = inhibition
Cc1cc(=O)n2nc(N3CCCC(C(=O)NCCC4=CCCCC4)C3)sc2n1 (stereo unspecified)	–	4.22% [at 12.7 µM]
Cc1ccc(NC(=O)c2cc3cc(C)ccc3n2C)cc1	inactive	–
CCCCCOC(=O)c1ccc(N2C(=O)C3C4C=CC(C4)C3C2=O)cc1 (stereo unspecified)	–	11.8% [at 102 µM]
COc1ccc2ccn(C)c2c1	–	-0.398% [at 0.501 µM]
COc1ccccc1CNc1ccc(-c2nc(-c3ccccc3C)no2)cc1[N+](=O)[O-]	inactive	–
Cc1ccc(S(=O)(=O)Nc2nc(CN3CCOCC3)nc3sc(C)c(C)c23)cc1	–	19.1% [at 2.33 µM]
CCCCSCCCNC(=O)C1CCC(CNS(=O)(=O)c2ccc(NC(C)=O)cc2)CC1 (stereo unspecified)	inactive	–
O=C(COc1ccccc1Cl)Nc1ccc2nc(SCC(=O)N3CCCC3)sc2c1	inactive	–
Fc1ccc(Nc2nc(SCc3ccccc3Cl)nc3ccccc23)cc1	inactive	–
CCSc1ncc(Cl)c(C(=O)Nc2c(C(=O)c3ccccc3)oc3ccccc23)n1	inactive	–
O=C(CN1C(=O)COc2ccc(Cl)cc21)Nc1ccc(N2CCOCC2)cc1	inactive	–
Cc1csc(=NC(=O)c2ccccc2)n1CCO	inactive	–
CC(=O)c1ccc(NC(=O)C2CCCN2S(=O)(=O)c2cccs2)cc1 (stereo unspecified)	inactive	–
O=c1cc(CO)oc(C(Nc2cccc(C(F)(F)F)c2)c2ccccn2)c1O (stereo unspecified)	1.26 µM (active)	–
CCN1CCN(c2ccc([N+](=O)[O-])cc2C(=O)c2ccc(Cl)cc2)CC1	–	36.3% [at 0.501 µM]
O=C(NC(=O)c1ccccc1)NC(=O)c1ccccc1	inactive	–
COc1cc(CNCCN(C)C)ccc1OCc1c(F)cccc1Cl	–	-50.1% [at 102 µM]
CCO/C=C1\C(=O)N(c2ccc(OCC)cc2)C(=O)c2ccccc21	31.6 µM (active)	–
COc1ccc(F)cc1S(=O)(=O)Nc1ccc2c(c1)OCO2	inactive	–
Cc1cccc2c1-c1sc(C(=O)Nc3ccc(F)cc3F)cc1CO2	inactive	–

SMILES	Potency	activity, negative = inhibition
Cc1cc2ccccc2n2c(SCC(=O)N3CCN(C(=O)c4ccco4)CC3)nnc12	inactive	–
COc1ccc(OC)c(NC(=O)CSc2nc3ccccc3nc2N2CCCCC2)c1	inactive	–
CCCCc1nc2cc(C(=O)NCCc3cnn(C)c3)ccc2o1	inactive	–
O=C(CCS(=O)(=O)c1ccc2c(c1)NC(=O)CO2)Nc1cccc(C(F)(F)F)c1	inactive	–
COc1ccc2oc(-c3ccc(C)c(NC(=O)c4sc5ccccc5c4Cl)c3)nc2c1	inactive	–
CCOC(=O)CSc1nc2ccc(C)cc2[nH]1	inactive	–
CC(C)(C)c1nc(NCC2CCCO2)c2nnn(Cc3ccccc3)c2n1 (stereo unspecified)	inactive	–
CS/C(=C\C(=O)c1ccco1)Nc1ccccc1Cl	50.1 µM (active)	–
O=c1cc(N2CCN(Cc3ccccc3)CC2)c(-c2ccccc2)n[nH]1	inactive	–
CCn1cc(C(=O)NCc2ccc(C)cc2)c(=O)c2cc(S(=O)(=O)N3CCc4ccccc4C3)ccc21	inactive	–
CC(=O)N1c2ccc(S(=O)(=O)N3CCCCCC3)cc2CC1C(=O)NCc1ccccc1C (stereo unspecified)	inactive	–
CC1CCCC(NC(=O)COC(=O)[C@@H]2CC(O)CN2S(=O)(=O)c2ccc3c(c2)OCCO3)C1C (stereo partly specified)	inactive	–
COc1cc(NC(=O)COC(=O)CSc2ccc3ccccc3c2)c(C)cc1[N+](=O)[O-]	inactive	–
O=C(NC1(C(F)(F)F)N=C(c2ccccc2)N(C2CCCCC2)C1=O)c1ccccc1F (stereo unspecified)	inactive	–
CC(C)C(=O)Nc1ccc2oc(=O)ccc2c1	–	10.8% [at 102 µM]
O=C(CN1CCN(C(=O)c2cccc(F)c2)CC1)Nc1ccccc1F	56.2 µM (active)	–
COc1ccccc1-c1cc2nc(C)c(CCC(=O)NC3CCCCC3)c(C)n2n1	inactive	–
CCOC(=O)c1sc2nc(C)[nH]c(=O)c2c1C	inactive	–
CC(C)Cn1c(C2CC(=O)N(c3ccccc3Cl)C2)nc2ccccc21 (stereo unspecified)	inactive	–
CC1=C(C(=O)OCc2ccc(C)cc2)C(c2ccccc2Cl)CC(=O)N1 (stereo unspecified)	inactive	–

SMILES	Potency	activity, negative = inhibition
Cc1ccccc1OCC(=O)NNC(=O)c1ccc(-n2cncn2)c([N+](=O)[O-])c1	inactive	–
Cc1cc(NC(=O)c2ccccc2C)no1	inactive	–
CC1(C)O[C@H]2CC(=O)OCC23[C@H]2CC[C@@]4(C)[C@H](c5ccoc5)OC(=O)[C@H]5O[C@]54[C@]2(C)C(=O)C[C@@H]13 (stereo partly specified)	–	12.6% [at 12.7 µM]
S=c1nc2ccccc2c2nc(-c3cccnc3)[nH]n12	10 µM (active)	–
CCCC(=O)N=c1sc2cccc(F)c2n1C	44.7 µM (active)	–
CCOc1ccc2[nH]c3nc(SCC(=O)NC4CCCC4)nnc3c2c1	inactive	–
CN(C)NC(=O)C(NC(=O)c1ccc(N)cc1)C12CC3CC(CC(C3)C1)C2 (stereo unspecified)	44.7 µM (active)	–
CCN(CC)CCCC(C)Nc1ccnc2cc(Cl)ccc12 (stereo unspecified)	25.1 µM (active)	-36.5% [at 2.33 µM] and 28.9% [at 12.7 µM]
Cc1cc(C)c2oc(C(=O)Nc3ccc(S(=O)(=O)N4CCCCCC4)cc3)cc(=O)c2c1	inactive	–
Cc1cccc(-n2ccnc2SCC(=O)Nc2cccc3ccccc23)c1C	12.6 µM (active)	–
COc1cccc(NC(=O)CN(C)C(=O)CSCc2nc3scc(-c4cccs4)c3c(=O)[nH]2)c1	inactive	–
Cc1cccc(CS(=O)(=O)c2ncc(Cl)c(C(=O)Nc3ccc(F)cc3)n2)c1	28.2 µM (active)	–
COc1cccc(N2CCN(S(=O)(=O)c3cc(Br)cc4c3N(C(=O)C3CC3)CC4)CC2)c1	7.94 µM (active)	–
COc1cc(OC)cc(-c2nnc(N(C)C(=O)c3ccncc3)s2)c1	–	-3.36% [at 102 µM]
Cc1ccc(CNC(=O)C2(C(F)(F)F)C/C(=C\Cc3ccccc3)CCCO2)o1 (stereo unspecified)	28.2 µM (active)	–
Cc1ccccc1C(=O)NCc1nc(-c2ccc(Cl)cc2)no1	inactive	–
COc1ccccc1N1CCN(c2ncnc3onc(-c4cccc(Cl)c4)c23)CC1	inactive	–
CCCN(CCC)CCNC(=O)c1ccc2c(c1)NC(=O)C(CS(=O)(=O)Cc1cccc(Br)c1)N2 (stereo unspecified)	25.1 µM (active)	–
CCCOc1ccc(NC(=O)CC2C(=O)N(C)C(=S)N2Cc2ccc3c(c2)OCO3)cc1 (stereo unspecified)	inactive	–
COc1ccccc1C(CNC(=O)c1ccc(C)c(S(=O)(=O)N2CCCCC2)c1)N(C)C (stereo unspecified)	–	24.7% [at 12.7 µM]
